This is a sample that favours compounds with a hit; in the whole collection about 6.1% have one here.
D1 ag = Allosteric Agonists of the Human D1 Dopamine Receptor: qHTS; HEK293 T-REx D1 cells, calcium flux, agonist mode; activation, % at 2 µM; 360,000 compounds, 1% hits; AID 504660, 2011; in the data active = activation above about 30%
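Agonism was scored from calcium flux recorded over 180 s (1 read/s) after pintool compound addition, following a 10-cycle baseline. Cells were inducible force-coupled HEK293 TREx D1, plated overnight at 30 C and loaded with no-wash calcium dye.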
DRD3 antagonist = qHTS of D3 Dopamine Receptor Antagonist: qHTS | D3R cells, DiscoveRx beta-arrestin luminescence, antagonist mode; hits give low values | max response, negative = inhibition, % | 360,000 compounds, 2.5% hits; in the data active = max response below about -50%; inconclusive = no clear call, values can overlap the other calls
Target sequence (P35462 whole entry, looked up): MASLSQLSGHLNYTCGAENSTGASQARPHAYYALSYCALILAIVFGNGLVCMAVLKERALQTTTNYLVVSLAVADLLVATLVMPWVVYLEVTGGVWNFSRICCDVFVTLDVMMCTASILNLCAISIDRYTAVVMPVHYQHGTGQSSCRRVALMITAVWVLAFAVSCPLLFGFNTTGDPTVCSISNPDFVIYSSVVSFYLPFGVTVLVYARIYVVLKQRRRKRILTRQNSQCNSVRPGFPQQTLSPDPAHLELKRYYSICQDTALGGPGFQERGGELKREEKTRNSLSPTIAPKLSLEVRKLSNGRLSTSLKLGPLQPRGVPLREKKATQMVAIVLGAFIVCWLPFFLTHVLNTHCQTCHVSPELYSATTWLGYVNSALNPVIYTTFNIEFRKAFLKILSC
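Cells plated overnight at 1500 cells/well, then exposed to library compounds with dopamine controls for 90 minutes at 37 degrees C. DiscoveRx reagent added for 30–60 minutes at room temperature; luminescence read, quantitative HTS format.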
D1 PAM = Potentiators of Human D1 Dopamine Receptor: qHTS; D(1A) dopamine receptor (Homo sapiens), P21728; HEK293 TREx D1 cells, calcium flux, dopamine EC20 potentiation; potentiation, % at 10 µM; 360,000 compounds, 0.036% hits; AID 504651, 2011; in the data active = potentiation above about 30%
DRD3 agonist = qHTS of D3 Dopamine Receptor Agonist: qHTS; max activation, %; D3R DiscoveRx beta-arrestin cells, luminescence, 90 min; 410,000 compounds, 0.58% hits; in the data active = max activation above about 30%
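Agonist mode: compounds and dopamine controls were applied to plated cells for 90 min at 37 degrees C after an overnight attachment at 1500 cells/well. Luminescent read-out followed 30 - 60 minutes at room temperature with DiscoveRx detection reagent.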
D1 antag = Antagonist of Human D 1 Dopamine Receptor: qHTS; D(1A) dopamine receptor (Homo sapiens), P21728; HEK293 TREx D1 cells, calcium flux, dopamine EC80; hits give low values; activity change, negative = inhibition, % at 10 µM; 360,000 compounds, 3.2% hits; AID 504652, 2011; in the data active = activity change below about -30%
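Kinetic fluorescence of a calcium dye serves as the read-out. D1-expressing Hek293 Trex cells, induced overnight at 30 C, are exposed to compound for 180 s before an EC80 dopamine addition, then read 180 s further.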
A number is an active result; - = inactive; ? = inconclusive; . = no result given.

SMILES | D1 ag | DRD3 antagonist | D1 PAM | DRD3 agonist | D1 antag
COc1ccc(N2CCN(C(=O)CC(C)S(=O)(=O)c3ccc4c(c3)NC(=O)CO4)CC2)cc1 (centres undefined) | - | - | - | - | -32
CCN(Cc1ccc(NC(C)=O)cc1)CC1CCCN(CCc2cccc(OC)c2)C1 (centres undefined) | - | -52 | - | - | -
CCCC(=O)Nc1ccc2c(c1)nc(CN1CCCCC1)n2C | - | - | - | - | -
CCOC(=O)C1(Nc2nccs2)Sc2ccccc2NC1=O (centres undefined) | - | - | - | - | -33.6
CCc1ccc(C2c3c(oc4ccc(F)cc4c3=O)C(=O)N2c2nc(C)c(C(=O)OC)s2)cc1 (centres undefined) | - | . | - | - | -69.3
O=C(NCCN1CCN(c2ccccc2)CC1)C1CCCN(S(=O)(=O)c2cnc[nH]2)C1 (centres undefined) | - | -63.3 | - | - | -
C=Cc1ccc(Cn2c(=O)n(C)c(=O)c3sccc32)cc1 | - | - | - | - | -34
O=C(NCCc1ccc(Cl)cc1)c1cccs1 | - | - | - | - | -33
Cc1ccc(CNC(=O)COCc2cc(-c3cccs3)on2)cc1 | - | . | - | - | -
COc1cccc(-c2onc3ccc(C4(C)OCCO4)cc23)c1 | - | - | - | 31.8 | -
COc1ccc(NC(=O)CN(C)CC(=O)Nc2cccc(C(C)=O)c2)cc1 | - | - | - | - | -
Nc1nonc1OCCOCCOCCOc1nonc1N | - | -59.2 | - | - | -
COc1ccc(Nc2oc(COc3ccc(OC)cc3)nc2C#N)cc1 | - | - | - | - | -34.2
CCCCN(C=O)c1c(CC)nc2c(OCC(=O)N3CCOCC3)cccn12 | . | - | . | - | .
COc1ccc(-n2ncc(C(C)NS(=O)(=O)c3ccc(C(C)=O)cc3)c2C)cc1 (centres undefined) | - | - | - | - | -
CCOC(=O)c1c(NC(=O)Cc2ccccc2)sc2c1CCN(CC)C2 | - | -64 | - | - | -
CC(C)CCNC(=O)C(=O)Nc1cc2c3c(c1)CCC(=O)N3CCC2 | - | - | - | - | -
Cc1cccc(/C=N/NC(=O)c2cccc([N+](=O)[O-])c2)n1 | - | -50.3 | - | - | -
O/N=C/c1cn(-c2ccccc2)nc1-c1cccnc1 | - | - | - | - | -
Cc1ccnc(NS(=O)(=O)c2ccc(NC(=O)C3CC=CCC3C(=O)O)cc2)n1 (centres undefined) | - | - | - | - | -89.2
CC1(C)SC(=S)N(/N=C/c2ccccc2)C1N(O)C(=O)Nc1ccc([N+](=O)[O-])cc1 (centres undefined) | - | -56 | - | - | -37
CSc1nnc(C)c(/C=C/Nc2ccc(F)cc2F)n1 | - | - | - | - | -
C#CCN(C[C@@H]1[C@@H](OC(=O)Nc2cccs2)[C@@H](OC(=O)Nc2cccs2)Cn2c(=O)ccc(=O)n21)S(=O)(=O)c1ccc(C)cc1 | . | - | . | - | .
CC(C)CCNC(=O)C(=O)Nc1cc2c3c(c1)CC(=O)N3CCC2 | - | - | - | 39 | -
Cc1ccc(C)c(N(C)C(=O)Cc2c(C(=O)O)[nH]c3ccc(Cl)cc23)c1 | - | . | - | - | -
SMILES | D1 ag | DRD3 antagonist | D1 PAM | DRD3 agonist | D1 antag
COc1cc(/C=C2\SC(=S)N(c3cccnc3)C2=O)ccc1O | - | - | - | - | -
CCOc1ccc(NC(=O)C2(c3cccs3)CCOCC2)cc1 | - | . | - | - | .
CSCCC(C(=O)NC1CCCC1)n1c(-c2ccncc2)nc2ccccc21 (centres undefined) | . | - | . | - | .
Cc1ccccc1NC(=O)c1cc(S(=O)(=O)c2ccccc2)ccc1Cl | - | -52 | - | - | -
CCOc1ccc(CCNC(=O)COC(=O)c2ccc(C)c([N+](=O)[O-])c2)cc1OCC | - | - | - | - | -47
Cc1ccccc1Cn1c(=N)n(CC(O)c2ccco2)c2ccccc21 (centres undefined) | - | - | - | - | -
CC1C/C(=N\NC(=S)NCc2ccccc2)CC(C)(C)C1 (centres undefined) | - | -56.2 | - | - | -
CCOc1ccc(NC(=O)Cn2c(=O)n(CCCC(=O)NCCc3ccc(Cl)cc3)c(=O)c3ccccc32)cc1 | - | . | - | - | -
CC(C)(C)c1ccc(C(=O)OCCN2CCCCC2)cc1 | - | - | - | - | -
Cc1ccc(Nc2nc(N)nc(CCl)n2)cc1 | - | - | - | - | -
Cn1c(CN2CCCC2)c(C#N)c2ccccc21 | - | -86 | - | - | -
Cc1cccc(-c2nc(-c3ccncc3)no2)c1 | - | - | - | - | -
Cc1ccc(CNC(=O)C(=O)NCC(c2cccnc2)N2CCN(c3ccccc3F)CC2)cc1 (centres undefined) | - | . | - | - | -
O=C(c1cc2ncc(CCCl)cn2n1)N1CCCCCC1 | - | - | - | - | -48.2
O=C(NCc1ccccc1)c1c(Cl)nc(Cl)c(Cl)c1Cl | - | ? | - | - | -42
COc1ccc(C(=O)N2CCN(Cc3ccc4c(c3)OCO4)CC2)cc1[N+](=O)[O-] | - | - | - | - | -
Cc1nc(-c2ccccc2)sc1C1(C)CC(c2cccc([N+](=O)[O-])c2)=NO1 (centres undefined) | - | - | - | - | -41.9
N=C1c2ccccc2CN1c1ccc(N2CCOCC2)c(S(=O)(=O)Nc2ccc(Cl)cc2)c1 | 83.3 | . | - | . | -
C=C1C(=O)C=C2CN(C(=O)c3ccccc3)[C@@](Cc3ccc(F)cc3)(C(=O)OC)[C@@H]12 | 90.3 | -98.9 | - | - | -35.0
COc1cc2c(cc1OC)C(C)N(C(=O)C1=NN(c3cccc(C)c3)C(=O)CC1)CC2 (centres undefined) | - | - | - | - | -
CN(c1ccccc1)S(=O)(=O)c1ccc(C(=O)Nc2nnc(-c3ccco3)o2)cc1 | - | - | - | - | -32.3
CCOC(=O)Cc1cc(=O)[nH]c(/N=C(\N)Nc2ccc(C)c(C)c2)n1 | - | - | - | - | -44
O=C(Nc1cc(S(=O)(=O)Nc2ccc(Cl)cc2)ccc1O)c1ccc(S(=O)(=O)N2CCCCCC2)cc1 | - | -50 | - | - | -
Cc1ccc(N(C)S(=O)(=O)c2cccc(C(=O)N(C)Cc3cnn(-c4ccccc4)c3)c2)cc1 | - | - | - | - | -
N#Cc1c(-c2ccc(C(F)(F)F)cc2)cc(-c2ccccc2)[nH]c1=S | - | - | - | - | -31
Cc1ccc(N2C(=O)N(CC(=O)N3c4ccccc4CC3C)C(=O)C2C)cc1 (centres undefined) | - | - | - | - | -
O=C(CN1C(=O)NC2(CCCCCC2)C1=O)c1ccc(F)cc1 | - | - | - | - | -49
COc1ccc(-c2nc3ccccc3o2)cc1NC(=O)COc1ccc(C(C)(C)C)cc1 | - | . | - | - | -
CC(=O)Nc1ccc(C(=O)/C=C/c2ccco2)cc1 | - | - | - | - | -77

Source: PubChem BioAssay
